About 11,000 (3.5%) of roughly 310,000 compounds were called active. Inconclusive results (about 8%) are left out. This is one part of a sample in which actives are shown more often than they occur. Unmarked numbers belong to inactive results. Calls follow the shape of the dose curve; as a rule, active = well fitted inhibition curve with a large enough effect; inconclusive = small, poorly fitted or top-dose-only effect, or effect the other way; inactive = flat fitted curve, though single readings scatter.
Assay: VP16 counterscreen qHTS for inhibitors of ROR gamma transcriptional activity;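 also: Gal4-VP16 expression switched on by copper sulfate through the metallothionein promoter; nearly all actives have a fitted effect of over 50% in size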
Settings: Drosophila S2 Gal4-VP16 UAS-luciferase, luminescence, 20 h; series mostly up to 53.6 µM; activity, negative = inhibition: at the top concentration
% is scaled to controls: 0 for no effect and ±100 for the full control effect; potency is read from the fitted curve at half-maximal effect.

Row | Structure (SMILES) | activity, negative = inhibition [%] | Potency
1 | Cc1nc2ccccc2cc1OCc1ccc(F)cc1 | – | 6.31 µM (active)
2 | COc1ccc(/C=C(\C#N)c2c[nH]c3ccccc23)cc1 | -10.3 | –
3 | Cc1ccc(SCc2c(C(=O)N/N=C/c3cccnc3)nnn2-c2nonc2N)cc1 | -7.8 | –
4 | CCc1ccc(NC(=O)CCNS(=O)(=O)c2cccs2)cc1 | 5.31 | –
5 | O=C(NC(=S)Nc1ccc(Cl)cc1Cl)C1CC1 | – | 5.62 µM (active)
6 | O=C(Nc1cccc(C(F)(F)F)c1)c1cc(Br)cc(Br)c1O | – | 4.47 µM (active)
7 | CC(=O)Nc1ccc(NC(=O)CN2C(=O)COc3ccc(S(=O)(=O)N4CCCCC4)cc32)cc1 | -2.53 | –
8 | CN(Cc1ccccn1)Cc1nc(-c2ccc(Cl)cc2)no1 | -9.46 | –
9 | COc1cc(OC)c(C(=O)NCc2ccc3c(c2)OCO3)cc1OC | 15.5 | –
10 | Cc1ccn(CC(=O)N2N=C(C(F)F)CC2(O)C(F)F)n1 (stereo not given) | 0.0819 | –
11 | COc1ccccc1Oc1nc(-c2cccnc2)nc2ccccc12 | 9.33 | –
12 | COc1ccc(NC(=O)C(C)N2c3cccc4cccc(c34)S2(=O)=O)c(OC)c1 (stereo not given) | -5.36 | –
13 | CC1(C)C(c2cccs2)=[N+]([O-])C2(CCCCC2=O)N1O (stereo not given) | 0 | –
14 | O=C1C=CC(=O)N1c1ccc(N2CCCCC2)cc1 | – | 8.91 µM (active)
15 | Cc1ccc(NC(=O)C/C(N)=N/O)cc1Cl | -2.54 | –
16 | CCOC(=O)N1CCN(S(=O)(=O)c2ccc(Br)cc2)CC1 | 2.58 | –
17 | COc1cc(/C=C(\C#N)c2nc3c(s2)CC(C)CC3)ccc1O (stereo not given) | – | 4.47 µM (active)
18 | CCN1CCc2c(C#N)c(NCc3ccccc3)nc(NCCO)c2C1 | 3.4 | –
19 | COc1ccc(-c2nn(-c3ccccc3)cc2C(=O)Nc2nc(CC(C)=O)ns2)cc1 | – | 12.6 µM (active)
20 | Cc1cccc(C(=O)NNC(=O)c2cccc([N+](=O)[O-])c2)c1 | -2.22 | –
21 | O=C(Nc1cccc(S(=O)(=O)N2CCCCC2)c1)c1ccc2c(c1)OCO2 | -9.48 | –
22 | COCc1nc2ccccc2n1Cc1ccccc1Br | – | 5.62 µM (active)
23 | COc1cccc(NC(=O)C(=O)c2cn(CC(=O)N3CCOCC3)c3ccccc23)c1 | -11.5 | –
24 | CN(CC1CCCO1)S(=O)(=O)c1ccc(C(=O)Nc2ccc(F)cc2)cc1 (stereo not given) | 0 | –
25 | COc1ccccc1NC(=O)CSc1nc2sc3c(c2c(=O)n1-c1ccccc1)CCN(C)C3 | 2.43 | –
26 | COc1cc(/C=C2\SC(=S)N(Nc3ncc(C(F)(F)F)cc3Cl)C2=O)cc(OC)c1OC | -11.4 | –
27 | O=C(Nc1cccc(NC(=O)c2ccc(Br)cc2)c1)c1ccccc1 | -10.1 | –

Row | Structure (SMILES) | activity, negative = inhibition [%] | Potency
28 | CC(C)CC(=O)Nc1ccc(Cc2ccncc2)cc1 | 2.31 | –
29 | O=S(=O)(Nc1cccc(-n2cnnn2)c1)c1cnc(Cl)c(Cl)c1 | -5.26 | –
30 | COc1nc(-c2ccc(Cl)cc2)ccc1-c1noc(-c2cccs2)n1 | -2.8 | –
31 | CCCn1c(C2CCCN2c2nc(-c3ccc(C)cc3)cs2)nc2cc(Cl)c(N3CCCCC3)cc21 (stereo not given) | -4.11 | –
32 | COc1ccc(Nc2ncnc3ccc(OC)cc23)cc1 | -2.23 | –
33 | Cc1cc(C)cc(C(=O)OCC(=O)NCCNC(=O)COC(=O)c2cc(C)cc(C)c2)c1 | – | 0.0891 µM (active)
34 | CC(=O)N1CCCc2cc(S(=O)(=O)N3CCCC(C(=O)N4CCN(c5cccc(Cl)c5)CC4)C3)ccc21 (stereo not given) | – | 3.98 µM (active)
35 | CC(=O)N1c2ccc(S(=O)(=O)NCCC(=O)N(C)C3CCCCC3)cc2CC1C (stereo not given) | 1.26 | –
36 | COc1cccc(C(=O)N/N=C(\C)c2cccc(NC(=O)c3ccc(F)cc3)c2)c1OC | -3.24 | –
37 | Cc1ccc(C)c(N2CCN(S(=O)(=O)c3c(C)[nH]c(C)c3C(=O)N3CCCC3)CC2)c1 | 6.41 | –
38 | CCn1c(=O)cc(O)c2ccccc21 | -4.77 | –
39 | CC(=O)Nc1cccc(/C(C)=N/NC(=O)c2ccccc2Cl)c1 | -3.27 | –
40 | CCN(CC)c1ccc(C(=O)NNC(=O)CCc2nc3ccccc3c(=O)[nH]2)cc1 | 2.44 | –
41 | C/C(=N\NC(=O)c1ccc2ccccc2c1)c1cccnc1 | -1.37 | –
42 | Nc1nonc1-n1nnc(C(=O)N/N=C/C2CCCCC2)c1-c1ccccc1 | -2.79 | –
43 | O=C(CCCCCNC(=O)c1ccccc1)N/N=C/c1ccccc1 | -1.19 | –
44 | COc1ccc(/C=C/C(=O)NC(=S)N2CCCC(C(N)=O)C2)cc1 (stereo not given) | -11.2 | –
45 | O=C(NCC(=O)N1CCN(c2ccccc2O)CC1)c1ccc2ccccc2c1 | 1.8 | –
46 | O=C1CCN(CCCc2ccccc2)CCN1CCO | -20.6 | –
47 | O=C(NCc1cccc(Cl)c1)C1CCC(=O)N(C2CC2)C1 (stereo not given) | -5.17 | –
48 | O=C(Nc1cc(N2CCOCC2)ncn1)NC1(C(F)(F)F)Oc2ccc(Cl)cc2O1 (stereo not given) | – | 15.8 µM (active)
49 | COc1cccc(NC(=O)c2ccccc2N(Cc2ccccc2)S(C)(=O)=O)c1 | -0.142 | –
50 | CC1=C(C(N)=O)C(c2ccc(Br)cc2)n2ncnc2N1 (stereo not given) | 12.9 | –
51 | COc1ccccc1C(=O)N1CC2(C)CC1CC(C)(C)C2 (stereo not given) | -3.63 | –
52 | O=C(CO/N=C/c1ccccc1O)NNC(=O)c1ccccc1Cl | – | 14.1 µM (active)
53 | Cc1cc(NC(=O)CCC(=O)N(Cc2ccccc2)C(C(=O)NC2CCCC2)c2ccc(C)o2)no1 (stereo not given) | -2.38 | –
54 | Cc1cccc(Nc2nc(-c3ccccc3)cs2)n1 | – | 17.8 µM (active)

Row | Structure (SMILES) | activity, negative = inhibition [%] | Potency
55 | Cc1cc(C(=O)N/N=C/c2cc([N+](=O)[O-])cc(C)c2O)n[nH]1 | – | 14.1 µM (active)
56 | S=C(NNC(=S)NC1CC2CCC1C2)NC1CC2C=CC1C2 (stereo not given) | -2.56 | –
57 | Cc1ccc(OCCCC(=O)Nc2ccc(S(=O)(=O)Nc3cc(C)nc(C)n3)cc2)cc1 | 0 | –
58 | C=CCN1C(=O)C(Cc2cccc(Cl)c2)S/C1=N/N=C/c1ccco1 (stereo not given) | -2.5 | –
59 | Cc1cccn2c(=O)c(/C=C(\C#N)C(N)=O)c(N3CCCCCC3)nc12 | 10.7 | –
60 | COc1cc2c(cc1/C=C1/NC(=O)N(c3ccccc3)C1=O)OCO2 | -13.3 | –
61 | CCc1ccc(-c2cc3c(=O)n(CC(=O)NCCCN4CCN(Cc5ccccc5)CC4)nc(C)n3n2)cc1 | -6.24 | –
62 | Cc1c(CCC(=O)N[C@@H](CC(C)C)C(=O)O)c(=O)oc2c(C)c3oc4c(c3cc12)CCCC4 | -3.84 | –
63 | COc1ccccc1CN1CC(C(=O)NCCc2cn[nH]c2)CCC1=O (stereo not given) | 0.451 | –
64 | Cc1ccc(S(=O)(=O)c2nnn3c2nc(N2CCN(c4ccccn4)CC2)c2ccccc23)cc1 | 3.9 | –
65 | CCOc1ccc(-n2c(SCC(=O)OC)nc3sc4c(c3c2=O)CCN(C)C4)cc1 | -2.56 | –
66 | O=C(CN1CCOC1=O)N1CCCC(Nc2ccc(F)c(F)c2)C1 (stereo not given) | -4.61 | –
67 | COc1ccc(-c2nn(-c3ccccc3)cc2/C=N/Nc2ccccn2)cc1OC | – | 8.91 µM (active)
68 | COC(=O)c1c(NC(=O)c2ccccc2F)sc2c1C(C(=O)OC)CC2 (stereo not given) | 6.15 | –
69 | COc1ccc(C2/C=C\CN(Cc3ccco3)C(C)C(=O)N2Cc2ccc(F)cc2)cc1 (stereo not given) | -2.15 | –
70 | Cc1ncoc1C(=O)N1CCCC(C(=O)c2ccc3c4c(cccc24)CC3)C1 (stereo not given) | 1.3 | –
71 | Cc1ccn2c(=O)c(C(=O)NCCC3=CCCCC3)c(O)nc2c1 | 5.55 | –
72 | Cc1cc(C2=NNC(=Nc3ccc(S(=O)(=O)N4CCOCC4)cc3)SC2)c(C)n1CC1CCCO1 (stereo not given) | 2.49 | –
73 | CCCNC(=S)N1CCC(NC(=O)c2ccc(OC)cc2)CC1 | -0.164 | –
74 | COCC1CCN(C(=O)CCc2nnc(C3(c4ccc(Cl)cc4)CCC3)o2)C1 (stereo not given) | 27.7 | –
75 | COc1ccc(NS(=O)(=O)c2cc(C(=O)Nc3ccccc3C(=O)O)ccc2C)cc1 | -3.41 | –
76 | COc1ccc(-c2nc(CS(=O)(=O)CC(=O)NCc3cccc(Br)c3)c(C)o2)cc1 | -15.1 | –
77 | Cc1nnnn1/C(=C\c1ccccc1)C(=O)OCC(=O)N1CC2(C)CC1CC(C)(C)C2 (stereo not given) | – | 10 µM (active)
78 | CC1CCN(CCCn2c(SCC(=O)NC3CCCC3)nc3ccccc3c2=O)CC1 | -1.18 | –
79 | CCOC(=O)CSc1nnc(NC(=O)C2CC(=O)N(c3ccc(F)cc3)C2)s1 (stereo not given) | 9.21 | –
80 | O=C(N/C(=C\c1ccc([N+](=O)[O-])cc1)C(=O)N1CCOCC1)c1cccc(Br)c1 | -11.1 | –
81 | Cn1c(CC(=O)Nc2ccc(F)cc2)nnc1SCC(=O)NC1CCCCC1 | 1.19 | –

Row | Structure (SMILES) | activity, negative = inhibition [%] | Potency
82 | COCCN(C(=O)CCC(=O)Nc1ccccn1)C(C(=O)NCCC(C)C)c1ccc(OC)cc1 (stereo not given) | 3.24 | –
83 | c1ccc2c(Nc3ccncc3)nc(-c3ccoc3)nc2c1 | -20.6 | –
84 | CCN(CC(=O)NC(=O)NCc1ccccc1)Cc1nc2ccccc2c(=O)[nH]1 | – | 2.24 µM (active)
85 | Cc1cccc(-n2c(C)cc(/C=N/NC(N)=S)c2C)c1 | – | 2.82 µM (active)
86 | O=c1oc(-c2ccco2)nc2sc3c(c12)CCCCC3 | -24 | –
87 | CCC(C)C(=O)Nc1ccccc1N1CCN(c2ccc(F)cc2)CC1 (stereo not given) | 0.0709 | –
88 | COc1ccc(C(=O)c2c(C)c(CCC#N)n3ccccc23)c(OC)c1 | 1.13 | –
89 | Cc1ccc(-n2c(C)nnc2SCC(=O)NC2CC2)cc1 | 1.94 | –
90 | O=C(Cc1ccccc1)N1N=C(c2ccncc2)CC1(O)C(F)(F)F (stereo not given) | -3.57 | –
91 | Cc1cccc(C(=O)N2CCCC(Nc3ccc(C(C)C)cc3)C2)n1 (stereo not given) | -6.89 | –
92 | COc1ccc(C(C(=O)NC2CCCCC2)N(C(=O)c2snc(C(N)=O)c2N)c2ccccc2OC)cc1 (stereo not given) | 3.53 | –
93 | O=C(Cc1csc(Nc2nc(=S)[nH]c3ccccc23)n1)NCCCN1CCN(c2cccc(Cl)c2)CC1 | – | 7.08 µM (active)
94 | COCCN(C(=O)CCC(=O)Nc1nccs1)C(C(=O)NC(C)(C)C)c1ccc(Cl)cc1 (stereo not given) | 7.06 | –
95 | O=C(NCCOc1cccnc1)c1ccc(OC2CCN(Cc3ccccn3)CC2)cc1 | -2.29 | –
96 | Cc1nc([N+](=O)[O-])cn1CC(=O)Nc1ccc(Cl)cc1 | -5.36 | –
97 | COCCCNC(=S)NNC(=O)C(O)(c1ccccc1)c1ccccc1 | 5.88 | –
98 | COc1ccc(N2CCN(S(=O)(=O)c3ccc4c(c3)NC(=O)C(C)C(=O)N4)CC2)cc1 (stereo not given) | 0.791 | –
99 | O=C(CNC(=O)c1ccc(Br)o1)NCC1CCCO1 (stereo not given) | 1.42 | –
100 | COCCN(CCOC)S(=O)(=O)c1ccc(C(=O)Nc2nc3c(s2)CCc2ccccc2-3)cc1 | – | 12.6 µM (active)
101 | Cc1ccc(C(=O)NC23CC4CC(CC(C4)C2)C3)c(Cl)c1 | 23.1 | –
102 | Cc1c(C)c(C)c2[nH]c(=S)[nH]c2c1C | – | 10 µM (active)
103 | CN(Cc1ccccc1)C(=O)CCc1ccccc1 | -2.33 | –
104 | Fc1ccccc1CNC(=S)Nc1ccc(Cl)cc1 | – | 7.08 µM (active)
105 | COCc1ccc(CN2CCC(Oc3ccc(C(=O)NCc4ccccn4)cc3)CC2)o1 | 1.21 | –
